# Where “and” joins values, the source holds several entries; their conditions need not be identical. Identical values can stand only once. Inconclusive results are not listed. Where a call stands in place of a potency, no number is given. More than one record can exist for a structure, and the calls need not agree. Calls of active or inactive are those of the source. Unless noted, calls come from the whole dose curve; as a rule, active = well fitted curve in the direction sought with a large enough effect; inconclusive = small, poorly fitted or top-dose-only effect, or another doubt; inactive = no such curve, though single readings can be large; an effect the other way counts as inactive or inconclusive.
# Experiments:
# [1] = Primary qHTS for inhibitors of nuclear receptor binding SET domain protein 2 (NSD2) in an isogenic RCH-ACV NSD2 p.E1099K mutant (9B) (AID 1645876); note: nearly all actives have a fitted effect of over 70% in size; note: potency is the fitted concentration of half-maximal effect
# [2] = Primary qHTS for inhibitors of nuclear receptor binding SET domain protein 2 (NSD2) in an RCH-ACV wild type WT cells (2C) (AID 1645877); note: nearly all actives have a fitted effect of over 70% in size; note: potency is the fitted concentration of half-maximal effect
# [3] = biological target: Rap guanine nucleotide exchange factor 3 (Homo sapiens) (UniProt O95398); assay: Confirmatory qHTS for antagonist of cAMP-regulated guanine nucleotide exchange factor 3 (EPAC1) (AID 1645880); note: nearly all actives have a fitted effect of over 55% in size; note: potency is the fitted concentration of half-maximal effect
# How it was run: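 Nucleotide exchange uses 100 nM EPAC1, 250 nM RAP1B-BODIPY-GDP and 50 uM GDP, with compounds in a concentration-titration series. After 5 min at room temperature, fluorescence (480 nm ex/540 nm em) is read every 5 min for 30 min. Data are normalized to control ATA and DMSO.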
# [4] = biological target: Rap guanine nucleotide exchange factor 3 (Homo sapiens) (UniProt O95398); assay: Confirmatory qHTS for agonist of cAMP-regulated guanine nucleotide exchange factor 3 (EPAC1) (AID 1645881);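 note: EPAC1 catalysed release of BODIPY-GDP from Rap1B seen as fluorescence loss; nearly all actives have a fitted effect of over 75% in size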
# [5] = biological target: Rap guanine nucleotide exchange factor 4 (Homo sapiens) (UniProt Q8WZA2); assay: Confirmatory qHTS for agonist of cAMP-regulated guanine nucleotide exchange factor 4 (EPAC2) (AID 1645884);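 note: nucleotide exchange releases bodipy-GDP from Rap1 and this lowers its fluorescence; nearly all actives have a fitted effect of over 65% in size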
# [6] = biological target: Rap guanine nucleotide exchange factor 4 (Homo sapiens) (UniProt Q8WZA2); assay: Confirmatory qHTS for antagonist of cAMP-regulated guanine nucleotide exchange factor 4 (EPAC2) (AID 1645885); note: nearly all actives have a fitted effect of over 25% in size; note: potency is the fitted concentration of half-maximal effect
# [7] = biological target: Rap guanine nucleotide exchange factor 3 (Homo sapiens) (UniProt O95398); assay: Counterscreen qHTS for antagonist of cAMP-regulated guanine nucleotide exchange factor 3 (EPAC1) (AID 1645888);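 note: fluorescence loss as bound BODIPY-GDP is released from Rap1B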
# How it was run: (§1)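 Rap1B-BODIPY-GDP 250 nM + GDP 50 uM; cpds 7-pt, final 9.74 nM–152 uM (activator mode) or from 7.32 nM upwards (inhibitor mode); RT; FI 480/540 nm at 5 and 30 min, then ± cAMP, reread.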
# [8] = biological target: Rap guanine nucleotide exchange factor 3 (Homo sapiens) (UniProt O95398); assay: Counterscreen qHTS for agonist of cAMP-regulated guanine nucleotide exchange factor 3 (EPAC1) (AID 1645889); note: nearly all actives have a fitted effect of over 40% in size
# How it was run: as §1
# [9] = biological target: Catechol O-methyltransferase (Homo sapiens) (UniProt P21964); assay: Confirmatory Screen for Target Class Profiling of Small Molecule Inhibitors of Methyltransferases (AID 1745852; calls by dose curve; note: potency is the fitted concentration of half-maximal effect); conditions: MTase-Glo luminescence, SAH detection, recombinant enzyme, stronger effect = lower value; measured here: COMT max response unless noted
# [10] = biological target: Guanidinoacetate N-methyltransferase (Homo sapiens) (UniProt Q14353); assay: as above; conditions: MTase-Glo luminescence, SAH detection, recombinant enzyme; activity change, negative = inhibition: at 57.3 µM (top of the series)
# [11] = biological target: Nicotinamide N-methyltransferase (Homo sapiens) (UniProt P40261); assay: as above; conditions: MTase-Glo luminescence, SAH detection, recombinant enzyme, stronger effect = lower value; measured here: NNMT max response unless noted
# [12] = biological target: Phenylethanolamine N-methyltransferase (Homo sapiens) (UniProt P11086); assay: as above; conditions: MTase-Glo luminescence, SAH detection, recombinant enzyme, stronger effect = lower value; measured here: PNMT max response unless noted
# [13] = biological target: Metallo-beta-lactamase type 2 (Klebsiella pneumoniae) (UniProt C7C422); assay: qHTS to identify inhibitors of the New Delhi Metallo-beta-lactamase (NDM): assay validation screen against the NCATS LOPAC Collection (AID 1794843);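 note: nitrocefin turnover by NDM-1 measured as 485 nm absorbance at plateau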
# How it was run: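 Enzyme 2 nM final, 50 mM HEPES pH 7.0, 1 uM ZnSO4, 0.01% Tween20; cpds in DMSO, preincub w/ enzyme; + nitrocefin (50 uM stock); A485 at plateau; no-enzyme column as blank.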
# Sequence of Rap guanine nucleotide exchange factor 3 (Homo sapiens) (O95398 whole entry, looked up): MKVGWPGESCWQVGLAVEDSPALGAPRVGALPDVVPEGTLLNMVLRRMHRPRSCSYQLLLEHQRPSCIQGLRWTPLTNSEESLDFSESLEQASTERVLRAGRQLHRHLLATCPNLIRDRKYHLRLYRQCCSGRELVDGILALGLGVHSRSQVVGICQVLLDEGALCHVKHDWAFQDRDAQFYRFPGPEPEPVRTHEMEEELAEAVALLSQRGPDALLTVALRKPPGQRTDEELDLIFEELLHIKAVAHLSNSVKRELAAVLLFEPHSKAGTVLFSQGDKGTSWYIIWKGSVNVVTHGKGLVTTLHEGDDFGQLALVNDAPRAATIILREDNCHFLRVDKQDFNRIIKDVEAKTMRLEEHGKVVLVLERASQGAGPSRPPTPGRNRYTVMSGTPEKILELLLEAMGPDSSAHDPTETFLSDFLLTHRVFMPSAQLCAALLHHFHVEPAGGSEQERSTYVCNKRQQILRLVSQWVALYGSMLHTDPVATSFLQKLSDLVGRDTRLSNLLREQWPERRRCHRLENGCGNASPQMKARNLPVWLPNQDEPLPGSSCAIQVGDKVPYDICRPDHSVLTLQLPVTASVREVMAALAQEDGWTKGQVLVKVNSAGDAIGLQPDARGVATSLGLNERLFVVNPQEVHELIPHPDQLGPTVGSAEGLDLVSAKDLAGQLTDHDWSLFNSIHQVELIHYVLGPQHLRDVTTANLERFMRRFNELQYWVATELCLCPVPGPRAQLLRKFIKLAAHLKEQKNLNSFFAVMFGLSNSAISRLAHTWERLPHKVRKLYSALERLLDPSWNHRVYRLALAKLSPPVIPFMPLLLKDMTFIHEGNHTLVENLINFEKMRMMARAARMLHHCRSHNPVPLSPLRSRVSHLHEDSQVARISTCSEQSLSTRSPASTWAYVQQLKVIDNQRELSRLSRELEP
# Sequence of Rap guanine nucleotide exchange factor 4 (Homo sapiens) (Q8WZA2 whole entry, looked up): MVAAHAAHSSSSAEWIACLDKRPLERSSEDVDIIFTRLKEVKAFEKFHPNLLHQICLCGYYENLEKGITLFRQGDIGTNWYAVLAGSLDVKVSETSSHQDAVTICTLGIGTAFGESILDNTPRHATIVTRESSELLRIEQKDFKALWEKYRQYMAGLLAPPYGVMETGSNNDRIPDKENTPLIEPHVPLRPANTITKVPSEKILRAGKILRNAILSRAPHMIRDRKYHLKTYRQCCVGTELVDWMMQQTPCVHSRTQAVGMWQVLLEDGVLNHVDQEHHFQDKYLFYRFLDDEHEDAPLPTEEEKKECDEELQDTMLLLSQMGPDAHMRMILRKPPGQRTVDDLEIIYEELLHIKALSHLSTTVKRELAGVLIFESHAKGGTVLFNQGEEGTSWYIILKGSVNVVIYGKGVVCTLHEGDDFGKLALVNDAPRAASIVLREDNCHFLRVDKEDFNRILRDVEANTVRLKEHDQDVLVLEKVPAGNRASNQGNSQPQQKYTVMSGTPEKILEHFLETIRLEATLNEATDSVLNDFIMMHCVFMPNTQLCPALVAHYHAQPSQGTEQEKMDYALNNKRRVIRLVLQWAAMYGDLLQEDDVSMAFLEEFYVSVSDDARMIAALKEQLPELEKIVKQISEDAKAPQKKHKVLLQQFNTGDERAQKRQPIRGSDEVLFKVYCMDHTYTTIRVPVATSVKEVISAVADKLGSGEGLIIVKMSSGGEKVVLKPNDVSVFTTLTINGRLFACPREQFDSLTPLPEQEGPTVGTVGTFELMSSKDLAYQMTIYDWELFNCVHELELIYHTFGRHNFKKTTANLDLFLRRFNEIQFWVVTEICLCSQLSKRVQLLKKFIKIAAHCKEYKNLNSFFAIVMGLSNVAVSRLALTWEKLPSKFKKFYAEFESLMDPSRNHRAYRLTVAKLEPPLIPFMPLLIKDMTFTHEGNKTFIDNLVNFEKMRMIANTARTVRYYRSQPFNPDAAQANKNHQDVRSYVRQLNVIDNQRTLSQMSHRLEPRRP
# Sequence of Metallo-beta-lactamase type 2 (Klebsiella pneumoniae) (C7C422 whole entry, looked up): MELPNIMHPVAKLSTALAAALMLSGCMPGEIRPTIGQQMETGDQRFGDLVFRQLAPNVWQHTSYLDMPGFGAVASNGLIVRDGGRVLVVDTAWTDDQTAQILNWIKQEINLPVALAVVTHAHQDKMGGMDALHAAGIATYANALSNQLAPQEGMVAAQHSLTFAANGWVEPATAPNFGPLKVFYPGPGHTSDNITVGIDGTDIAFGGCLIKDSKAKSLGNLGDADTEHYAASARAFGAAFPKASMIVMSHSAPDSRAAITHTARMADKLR
# Sequence of Phenylethanolamine N-methyltransferase (Homo sapiens) (P11086 whole entry, looked up): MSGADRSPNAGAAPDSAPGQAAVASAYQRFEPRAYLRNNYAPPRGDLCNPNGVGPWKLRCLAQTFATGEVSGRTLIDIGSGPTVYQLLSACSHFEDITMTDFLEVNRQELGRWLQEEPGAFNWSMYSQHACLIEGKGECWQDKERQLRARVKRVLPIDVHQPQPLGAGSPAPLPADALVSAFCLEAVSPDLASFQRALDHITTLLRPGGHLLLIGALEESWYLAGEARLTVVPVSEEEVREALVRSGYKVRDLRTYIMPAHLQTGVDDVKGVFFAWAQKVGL
# Sequence of Nicotinamide N-methyltransferase (Homo sapiens) (P40261 whole entry, looked up): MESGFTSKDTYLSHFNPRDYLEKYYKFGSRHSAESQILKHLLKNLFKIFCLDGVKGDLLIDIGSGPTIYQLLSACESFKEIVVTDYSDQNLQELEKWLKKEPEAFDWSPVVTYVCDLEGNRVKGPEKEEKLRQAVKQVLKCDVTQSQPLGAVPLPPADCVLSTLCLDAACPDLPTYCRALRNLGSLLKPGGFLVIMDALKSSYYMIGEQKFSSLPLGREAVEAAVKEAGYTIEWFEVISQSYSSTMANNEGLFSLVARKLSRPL
# Sequence of Catechol O-methyltransferase (Homo sapiens) (P21964 whole entry, looked up): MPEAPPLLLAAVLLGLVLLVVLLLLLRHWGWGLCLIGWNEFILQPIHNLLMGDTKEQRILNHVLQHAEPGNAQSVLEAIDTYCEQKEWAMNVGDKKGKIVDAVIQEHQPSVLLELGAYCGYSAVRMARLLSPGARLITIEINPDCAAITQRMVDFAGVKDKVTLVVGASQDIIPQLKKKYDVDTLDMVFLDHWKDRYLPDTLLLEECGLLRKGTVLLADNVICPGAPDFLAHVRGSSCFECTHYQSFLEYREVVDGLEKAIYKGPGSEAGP
smiles,measurement,setting,value
Cn1c(NCCN(CCO)CCCc2ccc([N+](=O)[O-])cc2)cc(=O)n(C)c1=O,Potency,[1],inactive
same,Potency,[2],inactive
Nc1cc(C(Cl)=C(Cl)Cl)c(S(N)(=O)=O)cc1S(N)(=O)=O,Potency,[1],inactive
same,Potency,[2],inactive
Cc1nc(-c2ccc(OCC(C)C)c(C#N)c2)sc1C(=O)O,Potency,[1],inactive
same,Potency,[2],inactive
CC(C)c1ccc2c(c1)c(SC(C)(C)C)c(CC(C)(C)C(=O)O)n2Cc1ccc(Cl)cc1,Potency,[1],inactive
same,Potency,[2],inactive
same,Potency,[3],inactive and 30.1 µM (active) and 35.2 µM (active)
same,outcome,[4],inactive
same,outcome,[5],inactive
same,Potency,[6],inactive and 19 µM (active) and 27.8 µM (active)
same,outcome,[7],inactive
same,outcome,[8],inactive
same,activity,[9],-0.145%
same,Potency,[10],30600 nM (active)
same,activity,[11],-41.8%
same,activity,[12],-5.81%
same,outcome,[13],inactive
O=C(NOCC1CC1)c1ccc(F)c(F)c1Nc1ccc(I)cc1Cl,Potency,[1],8.41 µM (active) and 23 µM (active)
same,Potency,[2],6.68 µM (active) and 20.5 µM (active)
CN(C)c1ccc(O)c2c1C[C@H]1C[C@H]3[C@H](N(C)C)C(=O)C(C(N)=O)=C(O)[C@@]3(O)C(=O)C1=C2O,Potency,[1],inactive
same,Potency,[2],inactive
Cc1cc(C2CCCCC2)n(O)c(=O)c1,Potency,[1],5.8 µM (active) and 266 nM (active) and 7.42 µM (active)
same,Potency,[2],3.26 µM (active) and 266 nM (active) and 4.68 µM (active)
COc1ccc(C2(C#N)CCC(C(=O)O)CC2)cc1OC1CCCC1 (stereo unspecified),Potency,[1],inactive
same,Potency,[2],inactive
Cc1nccn1CC1CCc2c(c3ccccc3n2C)C1=O (stereo unspecified),Potency,[1],inactive
same,Potency,[2],inactive
Cc1ccc(S(=O)(=O)NC(=O)NN2CC3CCCC3C2)cc1 (stereo unspecified),Potency,[1],inactive
same,Potency,[2],inactive
Cc1nc2n(c(=O)c1CCN1CCC(c3noc4cc(F)ccc34)CC1)CCCC2,Potency,[1],inactive
same,Potency,[2],inactive
Cc1cc(=O)oc2cc(O)ccc12,Potency,[1],inactive
same,Potency,[2],inactive
CC(C)Oc1ccc2c(=O)c(-c3ccccc3)coc2c1,Potency,[1],inactive
same,Potency,[2],inactive
Nc1ncn([C@H]2C[C@H](O)[C@@H](CO)O2)c(=O)n1,Potency,[1],266 nM (active) and 742 nM (active)
same,Potency,[2],133 nM (active) and 1.18 µM (active)
CCCS(=O)c1ccc2nc(NC(=O)OC)[nH]c2c1 (stereo unspecified),Potency,[1],4.22 µM (active) and 8.17 µM (active)
same,Potency,[2],2.66 µM (active) and 18.6 µM (active) and 4.09 µM (active)
CCOc1cc(CC(=O)N[C@@H](CC(C)C)c2ccccc2N2CCCCC2)ccc1C(=O)O,Potency,[1],inactive
same,Potency,[2],inactive
same,Potency,[3],inactive
same,outcome,[4],inactive
same,outcome,[5],inactive
same,Potency,[6],inactive
same,outcome,[7],inactive
same,outcome,[8],inactive
c1ccc2[nH]c(-c3cscn3)nc2c1,Potency,[1],inactive
same,Potency,[2],inactive and 13.2 µM (active)
COC1=C(OC)C(=O)C(CCCCCCCCCCO)=C(C)C1=O,Potency,[1],11.9 µM (active) and 18.6 µM (active)
same,Potency,[2],9.44 µM (active) and 18.6 µM (active)
CCCc1cc(=O)[nH]c(=S)[nH]1,Potency,[1],inactive
same,Potency,[2],inactive
CCCCC(CC)COC(=O)C(C#N)=C(c1ccccc1)c1ccccc1 (stereo unspecified),Potency,[1],21.1 µM (active) and inactive
same,Potency,[2],inactive
O=C(NCCO[N+](=O)[O-])c1cccnc1,Potency,[1],inactive
same,Potency,[2],inactive
CN(C)c1ccc2nc3ccc(=[N+](C)C)cc-3sc2c1,Potency,[1],1.32 µM (active) and 2.37 µM (active)
same,Potency,[2],1.32 µM (active) and 2.37 µM (active)
C=C(c1ccc(C(=O)O)cc1)c1cc2c(cc1C)C(C)(C)CCC2(C)C,Potency,[1],inactive
same,Potency,[2],inactive
COc1cc(OC)c(C(=O)CCCN2CCCC2)c(OC)c1,Potency,[1],inactive
same,Potency,[2],inactive
NNc1nncc2ccccc12,Potency,[1],inactive
same,Potency,[2],inactive
Nc1nc(Cl)nc2c1ncn2[C@H]1C[C@H](O)[C@@H](CO)O1,Potency,[1],46.8 nM (active)
same,Potency,[2],41.7 nM (active)
CCCCN(CCCC)CCC(O)c1cc2c(Cl)cc(Cl)cc2c2cc(C(F)(F)F)ccc12 (stereo unspecified),Potency,[1],13300 nM (active)
same,Potency,[2],16600 nM (active)
Nc1ccn([C@@H]2O[C@H](CO)[C@@H](O)C2O)c(=O)n1 (stereo partly specified),Potency,[1],16.6 nM (active)
same,Potency,[2],16.6 nM (active)
O=C(NCC1CCCCN1)c1cc(OCC(F)(F)F)ccc1OCC(F)(F)F (stereo unspecified),Potency,[1],inactive
same,Potency,[2],inactive
O=C(O)c1cccc(-c2noc(-c3ccccc3F)n2)c1,Potency,[1],inactive
same,Potency,[2],inactive
Cc1ccc(C)c(OCCCC(C)(C)C(=O)O)c1,Potency,[1],inactive
same,Potency,[2],inactive
CCc1nc(N)nc(N)c1-c1ccc(Cl)cc1,Potency,[1],2.37 µM (active) and 2.95 µM (active)
same,Potency,[2],3.35 µM (active) and 4.17 µM (active)

# Reference: PubChem BioAssay (NCATS)
